Only a selection was taken, and hits are over-represented in it overall.
Integrin act MD – qHTS for Activators of Integrin-Mediated Alleviation for Muscular Dystrophy; alpha7betagal myoblasts, beta-gal FDG fluorescence, 48 h; Potency, µM (highest dose often 38.3 µM), for the others: top-dose activation, hits mostly activators; 350,000 compounds, 0.064% hits;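 note: potency is the fitted concentration of half-maximal effect; 100% = response of the positive control SU9516; nearly all actives have a fitted effect of over 60% in size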
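Alpha7betagal+/- myoblasts (passage 13) were plated 16-24 hr, then exposed to compounds (1:260 dilution of DMSO stock) for 48 hours at 37C. After MPER lysis, β-galactosidase reporter activity was read as FDG fluorescence (ex 480/em 540) after 30 minutes.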
ERG-DNA inh – qHTS for Small Molecule Inhibitors of the ERG Ets/DNA interaction; fluorescence polarization, His-ERG Ets domain / labelled DNA; Potency, µM (doses to about 76.9 µM), for the others: top-dose FP activity, negative = inhibition, hits mostly inhibitors; 370,000 compounds, 0.028% hits; AID 624246, 2012; active = well fitted inhibition curve with a large enough effect in the polarisation, with a control signal flat; inconclusive = small, poorly fitted or top-dose-only effect, or effect the other way, or a change in a side signal; inactive = no such curve, though single readings can be large or run the other way; the % refers to the polarisation;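 note: polarization taken with two DNA probes labelled with fluorescein and Texas red; potency is the fitted concentration of half-maximal effect; % of control where 0% means no effect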
Target sequence (P11308 whole entry, looked up, the tested form may be a part): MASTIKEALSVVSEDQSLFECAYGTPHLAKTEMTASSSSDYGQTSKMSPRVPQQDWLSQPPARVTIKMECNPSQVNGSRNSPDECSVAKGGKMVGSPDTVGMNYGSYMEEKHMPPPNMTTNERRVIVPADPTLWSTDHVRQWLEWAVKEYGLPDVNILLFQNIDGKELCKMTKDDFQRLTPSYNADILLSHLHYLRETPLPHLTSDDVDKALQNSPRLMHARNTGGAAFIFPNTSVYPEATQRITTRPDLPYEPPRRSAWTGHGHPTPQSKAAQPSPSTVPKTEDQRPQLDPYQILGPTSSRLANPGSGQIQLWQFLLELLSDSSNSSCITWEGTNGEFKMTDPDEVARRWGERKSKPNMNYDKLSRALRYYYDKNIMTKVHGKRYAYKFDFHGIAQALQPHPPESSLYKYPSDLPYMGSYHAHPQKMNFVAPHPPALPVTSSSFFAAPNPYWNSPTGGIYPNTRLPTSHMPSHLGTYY
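His-tagged ERG Ets domain (1 uM in the protein solution; 300mM KCl, 50mM Tris-HCl, 1mM EDTA, 1mM DTT, pH 7.5) received compound, then a probe mix of 5 nM fluorescein-DNA and 100nM Texas-615-DNA. Fluorescence polarization was read for both dyes.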
RORgamma inh – qHTS for inhibitors of ROR gamma transcriptional activity; Drosophila S2 Gal4-RORgamma UAS-luciferase reporter, 20 h; Potency, µM (titrated, usually from 53.6 µM), without a hit: at the top dose activity change, negative = inhibition, most hits filed as inhibitors; 310,000 compounds, 5.4% hits; AID 2551, 2010; note: potency is the fitted concentration of half-maximal effect; % is set by controls: 0 for no effect and ±100 for the full control effect; nearly all actives have a fitted effect of over 60% in size
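ROR gamma transcriptional activity was tracked as Gal4-UAS luciferase output in stably transfected Drosophila Schneider cells, with compound added 1 hr before 700 uM copper sulfate induction and a 20 hr ambient-temperature incubation.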
Giardia killer – Small Molecules that selectively kill Giardia lamblia: qHTS; Giardia lamblia trophozoite viability; activity change, % at 7.66 µM, hits read low; 340,000 compounds, 0.15% hits; AID 540267, 2011; in the data active = activity change below about -80%; inconclusive = between about -30% and that limit;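 note: parasites exposed to compound for two days anaerobically before the ATP read; % is set by controls: 0 for no effect and ±100 for the full control effect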
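Trophozoites 100 cells/well + cpd; 48 hrs, 37 deg C, anaerobic. ATPLite 1-Step added, 15-30 min RT, luminescence read (ATP-based viability).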
VP16 counter – VP16 counterscreen qHTS for inhibitors of ROR gamma transcriptional activity; Drosophila S2 Gal4-VP16 UAS-luciferase, luminescence, 20 h; 310,000 compounds, 3.5% hits; Potency, µM (doses to about 53.6 µM), for the others: at the highest dose activity, negative = inhibition, hits mostly inhibitors;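 note: Gal4-VP16 expression switched on by copper sulfate through the metallothionein promoter; potency is the fitted concentration of half-maximal effect; % is set by controls: 0 for no effect and ±100 for the full control effect; nearly all actives have a fitted effect of over 50% in size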
* hit, by the source's call; ? = inconclusive; · = not tested or not shown; ! = not confirmed by another sample; [ ] = remark or other dose. Unless noted, calls come from the whole dose curve; as a rule, active = well fitted curve in the direction sought with a large enough effect; inconclusive = small, poorly fitted or top-dose-only effect, or another doubt; inactive = no such curve, though single readings can be large; an effect the other way counts as inactive or inconclusive.

SMILES | Integrin act MD | ERG-DNA inh | RORgamma inh | Giardia killer | VP16 counter
COc1ccc(-c2nc3ccccc3c(=O)n2CCOc2c(C)cccc2C)cc1 | 18% | 1% | -1% | -14 | 1%
CCOC(=O)C(C)C(C)=O (centres undefined) | · | -24% | -4% | 7 | -2%
COc1cc(C(=O)NC(=S)Nc2ccc(Cl)cn2)cc(OC)c1OC | -22% | 8% | 5µM* | ? | 11µM*
COc1ccc(-c2ccc(C(C)=O)cc2)cc1C1C2C=CCCC2(C)C(=O)N1Cc1ccccc1 (centres undefined) | · | · | 29% | 4 | -10%
C/C(=N\NC(=O)c1ccoc1C)c1ccc(Cl)s1 | -25% | 7% | 11µM* | -19 | 10µM*
COc1cccc(C(C)NC(=S)NCc2ccc(Cl)cc2)c1 (centres undefined) | ? | -9% | 6.3µM* | -15 | ?
CCOC(=O)Cc1c(C)nc2cc(-c3ccc(Cl)cc3)[nH]n2c1=O | 0% | -5% | -5% | 1 | -7%
Oc1ccc(N=Nc2ccccc2)o1 | -72% | -13% | ? | 16 | 16µM*
COc1ccc2ccccc2c1C(=O)/C=C\c1ccoc1 | 0% | 0% | 34% | -23 | 1%
COc1ccc(OC(=O)COc2ccc(C)cc2)cc1 | -8% | -1% | -18% | 4 | -4%
COC(=O)c1sccc1NC(=S)Nc1ccc(F)cc1F | 13% | 17% | 5.6µM* | 33 | ?
COc1cccc(-c2nnc3n2N=C(c2c(OC)cccc2OC)CS3)c1OC | · | · | 4% | · | 0%
CC(C)[C@H](NC(=O)[C@H](Cc1ccccc1)n1c(=O)[nH]c2ccccc2c1=O)C(=O)N1CCC[C@@H]1C(=O)O | 10% | -10% | -23% | -14 | 2%
Clc1ccc(CNc2nc(CN3CCOCC3)nc3scc(-c4ccccc4)c23)cc1 | -14% | -5% | 11µM* | 11 | 8.9µM*
COc1cc(NC(=S)NCCC(c2ccccc2)c2ccccc2)c(OC)cc1Cl | 21% | 13% | 5µM* | -6 | 3.2µM*
Clc1ccc(-c2cnc3n2CCC3)cc1 | -4% | 9% | 18µM* | -5 | -6%
CSc1ccc(CCNC(=O)CCn2c(=O)c3cccn3c3cccnc32)cc1 | · | -4% | · | · | ·
c1ccc2c(c1)Cn1nc(Cc3nc4c(s3)CCCC4)nc1-2 | 4% | -9% | 14µM* | 2 | 0%
O=C(NC(=S)N1CCCCC1)c1csc([N+](=O)[O-])c1 | -31% | 5% | 0.35µM* | ? | 1.1µM*
Cc1nc(N2CCOCC2)c2c(C(=O)N3CCN(c4cc(Cl)ccc4C)CC3)c(C)oc2n1 | · | 5% | · | · | ·
COC(=O)c1c(N)sc(C(=O)N2CCOCC2)c1C | 5% | 6% | 1% | 14 | -1%
CCOC(=S)SSC(=S)OCC | · | · | 11% | · | 0%
COc1ccccc1NS(=O)(=O)c1cccc(C(=O)N/N=C/c2cn(-c3ccccc3)nc2-c2ccccc2)c1 | -26% | 5% | 1.6µM* | 20 | 6.3µM*
Cc1cc(N2CCN(C(c3ccccc3)c3ccccc3)CC2)n2ncnc2n1 | 6% | 13% | 12% | 0 | 13%
O=C(NC(=S)NC1CCCCC1)c1ccccc1[N+](=O)[O-] | -29% | -10% | 5µM* | -3 | 5.6µM*
SMILES | Integrin act MD | ERG-DNA inh | RORgamma inh | Giardia killer | VP16 counter
CCc1ccccc1N(CC)C(=O)Cn1nc(Cc2ccncc2)c2ccccc2c1=O | · | 3% | · | · | ·
O=C(CCCN1C(=O)/C(=C/c2cccc(Br)c2)SC1=S)Nc1ccccn1 | -22% | 4% | ? | -1 | -2%[0.365 µM]
O=[N+]([O-])c1cccnc1Oc1ccc(F)cc1F | 11% | 6% | 1% | -4 | 2%
COc1ccc(-c2csc(NC(=S)NC(=O)c3ccc4ccccc4c3)n2)cc1OC | ? | -2% | 2µM* | 32 | ?
CC1CCCC(NC(=S)NC(=O)c2ccco2)C1C (centres undefined) | 1% | -21% | · | -6 | ·
Cc1cc(C)c(Cn2c(C(O)c3ccccc3)nc3ccccc32)c(C)c1 (centres undefined) | · | 1% | · | · | ·
Cc1ccc(S(=O)(=O)N2CCOCC2)cc1NC(=O)COC(=O)CNC(=O)c1ccc(Cl)cc1Cl | 27% | 1% | 5% | 9 | -3%
O=C(Nc1nc(-c2ccccc2Cl)cs1)c1cccnc1 | 10% | -1% | 18% | 7 | 5%
Cc1ccc(/C=N/n2c(-c3cccnc3)n[nH]c2=S)s1 | -7% | 11% | 7.1µM* | -10 | ?
S=C(Nc1ccccc1)Nc1ccccc1-n1cccc1 | ? | 15% | 4.5µM* | 19 | 16µM*
COc1cc(OC)cc(C(=O)Nc2nnc(NC(=S)Nc3ccccc3)s2)c1 | 25% | -6% | 0.63µM* | 7 | ?
FC(F)(F)c1cc(CCN2C(=S)NC[C@@H]2c2ccccc2)cc(C(F)(F)F)c1 | -38% | -6% | 5.6µM* | 19 | 11µM*
Cc1cccc(Nc2ncccc2C(=O)NCc2cccs2)c1C | -27% | -4% | -8% | 2 | 11%
COc1ccc(-c2cn3c(n2)sc2cc(C(=O)NCCc4ccc(OC)cc4OC)ccc23)cc1 | · | 0% | · | · | ·
COc1ccc(OCCCC(=O)Nc2ncn[nH]2)cc1 | 9% | 5% | -5% | -13 | 1%[10 µM]
COc1cccc(Nc2sc(C(=O)c3ccc(F)cc3)c(N)c2C(=O)NCc2ccc(C)cc2)c1 | · | 1% | · | · | ·
FC(F)(F)c1cccc(NCc2n[nH]c(=S)n2C2CCCCC2)c1 | 16% | -1% | 4.5µM* | 14 | -23%
COC(=O)c1ccccc1NC(=S)NC(NC(=O)c1ccco1)C(Cl)(Cl)Cl (centres undefined) | 5% | -1% | 7.9µM* | 15 | -89%
CCCCC1NC(=S)N(C2CCCCC2)C1=O (centres undefined) | -7% | -1% | 13µM* | -11 | ?
CC(=O)Oc1ccc(N2C(=O)c3cccc4c([N+](=O)[O-])ccc(c34)C2=O)cc1 | -66% | 10% | ? | -9 | ?
O=C(CSC1=NS(=O)(=O)c2ccccc2N1)NCc1ccc(F)cc1 | 2% | -1% | · | 15 | ·
COc1ccccc1CNC(=O)c1ccc(Cl)c(NC2=NC3CS(=O)(=O)CC3S2)c1 (centres undefined) | 1% | -9% | -10% | 15 | -9%
COc1ccc(-c2csc3nc(C)nc(N4CCCCC4)c23)cc1OC | -6% | 4% | 10µM* | 1 | 10%
COC(=O)c1c(NC(=O)/C=C/C(=O)O)sc(C)c1-c1ccc(C)cc1 | -13% | 2% | ? | -12 | -10%[10 µM]
O=[N+]([O-])c1ccc(NC(=S)N2CCc3ccccc32)cc1 | 30% | -3% | 13µM* | -2 | ?
